{"source": "paper PMC7862700", "about": "“An all-to-all approach to the identification of sequence-specific readers for epigenetic DNA modifications on cytosine”", "experiment_in_all_cases": "DAPPL (digital affinity profiling via proximity ligation, sequencing); 10 mM Tris-HCl pH 7.5, 50 mM NaCl, 1 mM DTT, 4% glycerol, room temperature, 30 min; GST-TFs on glutathione beads, 16-mer random dsDNA library, 0.1% formaldehyde crosslink after washing; high values mean tight binding", "conditions_in_all_cases": "protein: recombinant; tags: N-terminal GST; dsDNA, one strand shown", "key": {"ELK1": {"target": "T1, ELK1 (Homo sapiens, UniProt P19419 1-428)", "T1 sequence": "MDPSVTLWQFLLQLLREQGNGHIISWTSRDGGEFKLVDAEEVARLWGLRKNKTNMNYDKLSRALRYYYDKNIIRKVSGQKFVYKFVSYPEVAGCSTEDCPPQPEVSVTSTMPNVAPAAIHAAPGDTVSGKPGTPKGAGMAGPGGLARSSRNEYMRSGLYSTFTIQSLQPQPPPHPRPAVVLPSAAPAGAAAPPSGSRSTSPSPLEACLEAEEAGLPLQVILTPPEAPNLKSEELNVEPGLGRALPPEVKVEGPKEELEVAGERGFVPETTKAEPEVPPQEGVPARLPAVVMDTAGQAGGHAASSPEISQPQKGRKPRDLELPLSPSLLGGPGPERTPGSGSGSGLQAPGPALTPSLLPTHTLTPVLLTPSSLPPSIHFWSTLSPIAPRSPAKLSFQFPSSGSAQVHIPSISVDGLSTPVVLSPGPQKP", "how_it_was_run": "(§1)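 GST fusions of human transcription factors were expressed in yeast and captured with glutathione beads. Once given DNA barcodes and pooled alongside a tag-only sample, they were incubated for 30 min at room temperature with 200 nmole of a random double-stranded 16-mer DNA library in Tris/NaCl/DTT/glycerol buffer, then washed, crosslinked (0.1% formaldehyde), proximity-ligated, PCR-amplified and sequenced on an Illumina NextSeq500. The binding signal of each hexamer is its read frequency for a factor divided by its frequency for the tag-only sample.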"}, "GABPA": {"target": "T2, GABPA (Homo sapiens, UniProt Q06546 1-454)", "T2 sequence": "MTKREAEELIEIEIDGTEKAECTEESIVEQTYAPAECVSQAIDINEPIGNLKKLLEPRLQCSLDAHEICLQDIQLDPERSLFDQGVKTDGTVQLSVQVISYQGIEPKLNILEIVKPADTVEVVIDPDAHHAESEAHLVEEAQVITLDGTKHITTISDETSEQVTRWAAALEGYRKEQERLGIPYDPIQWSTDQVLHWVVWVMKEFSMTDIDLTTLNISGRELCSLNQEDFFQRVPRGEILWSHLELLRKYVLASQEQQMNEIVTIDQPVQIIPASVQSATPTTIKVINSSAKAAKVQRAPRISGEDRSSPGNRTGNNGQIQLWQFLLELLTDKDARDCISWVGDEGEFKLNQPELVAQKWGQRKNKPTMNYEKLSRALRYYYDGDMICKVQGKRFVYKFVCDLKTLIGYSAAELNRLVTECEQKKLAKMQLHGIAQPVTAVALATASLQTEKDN", "how_it_was_run": "as §1"}, "ERG": {"target": "T3, ERG (Homo sapiens, UniProt P11308 1-479)", "T3 sequence": "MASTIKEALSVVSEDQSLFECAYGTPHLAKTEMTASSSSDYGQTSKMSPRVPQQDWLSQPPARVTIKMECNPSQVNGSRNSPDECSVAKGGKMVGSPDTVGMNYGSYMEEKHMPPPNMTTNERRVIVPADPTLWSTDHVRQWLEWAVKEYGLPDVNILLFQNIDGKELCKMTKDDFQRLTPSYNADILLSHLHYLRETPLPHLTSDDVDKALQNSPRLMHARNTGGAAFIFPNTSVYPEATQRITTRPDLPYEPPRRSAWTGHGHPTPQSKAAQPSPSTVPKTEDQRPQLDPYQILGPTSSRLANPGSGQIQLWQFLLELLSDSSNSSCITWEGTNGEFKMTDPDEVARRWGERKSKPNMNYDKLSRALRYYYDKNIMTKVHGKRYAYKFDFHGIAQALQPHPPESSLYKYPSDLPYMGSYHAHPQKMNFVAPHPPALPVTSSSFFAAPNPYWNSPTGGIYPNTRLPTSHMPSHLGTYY", "how_it_was_run": "as §1"}, "ELF1": {"target": "ELF1 (Homo sapiens, UniProt P32519 1-619)", "sequence (P32519 whole entry)": "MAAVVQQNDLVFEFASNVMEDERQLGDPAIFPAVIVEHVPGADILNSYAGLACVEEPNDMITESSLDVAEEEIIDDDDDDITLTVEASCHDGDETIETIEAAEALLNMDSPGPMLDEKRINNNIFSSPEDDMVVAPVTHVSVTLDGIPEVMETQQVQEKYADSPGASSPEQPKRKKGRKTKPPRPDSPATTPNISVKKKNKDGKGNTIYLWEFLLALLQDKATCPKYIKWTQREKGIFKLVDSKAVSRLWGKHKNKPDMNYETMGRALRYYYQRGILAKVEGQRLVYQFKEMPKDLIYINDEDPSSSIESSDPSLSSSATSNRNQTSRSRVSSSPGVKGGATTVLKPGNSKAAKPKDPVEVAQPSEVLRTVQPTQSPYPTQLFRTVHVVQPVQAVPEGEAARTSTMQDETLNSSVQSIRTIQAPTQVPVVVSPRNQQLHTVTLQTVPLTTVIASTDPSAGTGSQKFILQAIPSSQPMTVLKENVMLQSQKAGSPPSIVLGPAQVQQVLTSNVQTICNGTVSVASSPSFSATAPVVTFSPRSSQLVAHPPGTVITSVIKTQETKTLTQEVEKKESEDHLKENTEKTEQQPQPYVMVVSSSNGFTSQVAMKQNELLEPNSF", "how_it_was_run": "as §1"}, "EHF": {"target": "T4, EHF (Homo sapiens, UniProt Q9NZC4 1-300)", "T4 sequence": "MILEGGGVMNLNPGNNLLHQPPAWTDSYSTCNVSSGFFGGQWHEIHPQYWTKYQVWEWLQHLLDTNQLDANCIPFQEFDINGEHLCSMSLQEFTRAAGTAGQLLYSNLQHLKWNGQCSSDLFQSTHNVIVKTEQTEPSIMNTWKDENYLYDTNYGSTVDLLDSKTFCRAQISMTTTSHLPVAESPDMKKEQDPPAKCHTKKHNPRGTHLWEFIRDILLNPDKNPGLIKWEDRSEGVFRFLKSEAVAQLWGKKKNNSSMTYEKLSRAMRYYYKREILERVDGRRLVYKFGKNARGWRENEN", "how_it_was_run": "as §1"}, "SPIB": {"target": "SPIB (Homo sapiens, UniProt Q01892 1-262)", "sequence (Q01892 whole entry)": "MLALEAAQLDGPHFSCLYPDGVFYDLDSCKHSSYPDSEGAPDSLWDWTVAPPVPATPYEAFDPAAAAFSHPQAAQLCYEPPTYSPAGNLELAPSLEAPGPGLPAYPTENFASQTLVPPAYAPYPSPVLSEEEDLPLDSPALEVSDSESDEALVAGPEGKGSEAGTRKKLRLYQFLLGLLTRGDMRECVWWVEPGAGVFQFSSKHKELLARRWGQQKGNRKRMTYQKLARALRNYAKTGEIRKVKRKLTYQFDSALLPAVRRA", "how_it_was_run": "as §1"}, "ELK3": {"target": "T5, ELK3 (Homo sapiens, UniProt P41970 1-407)", "T5 sequence": "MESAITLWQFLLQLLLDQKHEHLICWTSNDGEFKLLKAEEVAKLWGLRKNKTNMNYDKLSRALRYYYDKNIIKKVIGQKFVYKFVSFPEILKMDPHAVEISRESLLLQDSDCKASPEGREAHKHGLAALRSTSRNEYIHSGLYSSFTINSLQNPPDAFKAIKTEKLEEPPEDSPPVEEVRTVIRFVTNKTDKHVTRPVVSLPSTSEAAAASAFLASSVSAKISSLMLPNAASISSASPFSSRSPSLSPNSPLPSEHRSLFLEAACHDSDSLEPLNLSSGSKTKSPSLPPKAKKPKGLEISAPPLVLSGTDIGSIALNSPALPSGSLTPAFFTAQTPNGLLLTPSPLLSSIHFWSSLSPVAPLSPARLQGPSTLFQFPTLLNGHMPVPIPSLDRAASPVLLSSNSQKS", "how_it_was_run": "as §1"}, "SPIC": {"target": "T6, SPIC (Homo sapiens, UniProt Q8N5J4 1-248)", "T6 sequence": "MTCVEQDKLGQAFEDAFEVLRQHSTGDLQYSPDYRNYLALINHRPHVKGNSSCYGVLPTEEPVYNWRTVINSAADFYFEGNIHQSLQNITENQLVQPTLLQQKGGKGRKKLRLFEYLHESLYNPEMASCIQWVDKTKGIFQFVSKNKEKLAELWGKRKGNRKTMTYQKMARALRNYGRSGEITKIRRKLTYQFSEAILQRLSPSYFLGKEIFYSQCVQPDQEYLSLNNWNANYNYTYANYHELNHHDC", "how_it_was_run": "as §1"}, "ELF4": {"target": "ELF4 (Homo sapiens, UniProt Q99607 1-663)", "sequence (Q99607 whole entry)": "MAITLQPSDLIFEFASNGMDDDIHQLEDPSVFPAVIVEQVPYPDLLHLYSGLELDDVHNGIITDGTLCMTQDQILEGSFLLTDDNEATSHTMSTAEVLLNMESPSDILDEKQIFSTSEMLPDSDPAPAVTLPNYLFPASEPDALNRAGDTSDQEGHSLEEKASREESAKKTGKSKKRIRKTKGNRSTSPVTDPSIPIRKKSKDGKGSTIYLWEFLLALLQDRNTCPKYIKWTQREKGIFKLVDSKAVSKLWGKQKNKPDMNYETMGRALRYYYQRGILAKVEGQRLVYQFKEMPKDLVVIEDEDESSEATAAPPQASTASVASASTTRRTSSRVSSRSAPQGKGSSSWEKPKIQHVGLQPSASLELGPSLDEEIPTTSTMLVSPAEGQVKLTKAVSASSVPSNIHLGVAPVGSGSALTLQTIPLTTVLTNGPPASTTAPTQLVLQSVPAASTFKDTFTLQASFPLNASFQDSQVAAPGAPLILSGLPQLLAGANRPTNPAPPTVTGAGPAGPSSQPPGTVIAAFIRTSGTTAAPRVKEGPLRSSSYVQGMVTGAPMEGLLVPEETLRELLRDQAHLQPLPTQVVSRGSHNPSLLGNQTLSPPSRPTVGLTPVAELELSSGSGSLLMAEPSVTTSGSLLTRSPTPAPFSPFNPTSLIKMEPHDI", "how_it_was_run": "as §1"}}}
{"sequence": "TGATTA", "values": [{"measurement": "binding signal", "setting": "ELK1", "value": "1.17 fold enrichment (6-mer frequency, TF over GST control)"}, {"measurement": "binding signal", "setting": "GABPA", "value": "1.1 fold enrichment (6-mer frequency, TF over GST control)"}, {"measurement": "binding signal", "setting": "ERG", "value": "1.02 fold enrichment (6-mer frequency, TF over GST control)"}, {"measurement": "binding signal", "setting": "ELF1", "value": "1.09 fold enrichment (6-mer frequency, TF over GST control)"}, {"measurement": "binding signal", "setting": "EHF", "value": "1.11 fold enrichment (6-mer frequency, TF over GST control)"}, {"measurement": "binding signal", "setting": "SPIB", "value": "1.07 fold enrichment (6-mer frequency, TF over GST control)"}, {"measurement": "binding signal", "setting": "ELK3", "value": "1.07 fold enrichment (6-mer frequency, TF over GST control)"}, {"measurement": "binding signal", "setting": "SPIC", "value": "1.17 fold enrichment (6-mer frequency, TF over GST control)"}, {"measurement": "binding signal", "setting": "ELF4", "value": "1.07 fold enrichment (6-mer frequency, TF over GST control)"}]}
